Experimental data reported in PubChem BioAssay AID463173 (ICCB-Longwood Screening Facility, Harvard Medical School, 2010).
The whole screen tested about 52,000 compounds, of which about 4,300 (8.3%) were called active. No stated cut-off is given here; in the data, active means survival mostly below about 52% (no sharp cut-off); inactive means mostly above about 56%. The list comes from a sample in which actives are over-represented; it also holds similar structures and randomly drawn compounds.

Tested on: DeltatarO mutant
Experiment: growth inhibition of S. aureus wild type versus tarO mutant, primary screen, teichoic acid synthesis inhibitors, RN4220, OD600 (AID 463173)
Conditions: OD600, 18 h, active compounds read low, screened at 18.75 µg/mL (by protocol)

Question: For `Cc1cccc(N2CCN(C(=O)c3ccc(NC(=O)c4nsc5ccccc45)cc3)CC2)c1C`, which survival is on record?
Answer: The survival was 76% (inactive).

Question: With `Cc1ccc(-c2nc3ccccc3[nH]2)cc1NC(=O)COc1ccc(Cl)cc1Cl` as the molecule, how does the survival read?
Answer: The survival was 18% (active).

Question: Which survival does the source give for `COc1ccccc1CN(Cc1ccco1)c1cnc(S(C)(=O)=O)nc1C(=O)Nc1ccccc1Cl` here?
Answer: The survival was 46% (active).

Question: `N#Cc1c(-n2ncnc2-c2ccccc2C(F)(F)F)sc2c1CCCCC2` was tested. Which survival did it give?
Answer: Its survival is 6% (active).

Question: How did the survival turn out when `COC(=O)c1cc(Nc2nc3ccccc3nc2NS(=O)(=O)c2ccc(C)cc2)ccc1Cl` was run?
Answer: Its survival is 29% (active).

Question: `C=CCc1cccc2cc(C(=O)NCCc3c(C)[nH]c4c(C)cccc34)c(=O)oc12` was tested. Which survival did it give?
Answer: The survival was 48% (inactive).

Question: Which survival does the source give for `CCCCN(Cc1ccccc1)C(=O)CN(C)S(=O)(=O)c1ccc2c(c1)c(=O)n(C)c(=O)n2C` here?
Answer: Its survival is 128% (inactive).

Question: For `COc1ccc(Cl)cc1NC(=O)CCc1c(C)nc2c(c1C)c(=O)n(C)c(=O)n2C`, which survival is on record?
Answer: The survival was 94% (inactive).

Question: With `CCc1ccc(CNC(=O)c2sc3ncccc3c2-n2c(C)ccc2C)cc1` as the molecule, how does the survival read?
Answer: Its survival is 0% (active).

Question: With `Nn1c(SCCC(=O)O)nnc1-c1ccccc1` as the molecule, how does the survival read?
Answer: The survival was 83% (inactive).

Question: For `CCOC(=O)c1ccc(NC(=O)Cn2nc(SC)c(S(=O)(=O)c3ccc(Cl)cc3)c2N)cc1`, which survival is on record?
Answer: Its survival is 99% (inactive).

Question: For `CCOC(=O)c1cc2c(=O)n3ccccc3nc2n(Cc2ccco2)c1=NC(=O)c1ccc(C)c(C)c1`, which survival is on record?
Answer: The survival was 34% (active).

Question: For `Cc1cc(C(=O)NCc2ccccc2Cl)c2c(C)nn(-c3cccc(F)c3)c2n1`, which survival is on record?
Answer: The survival was 68% (inactive).

Question: Which survival does the source give for `CCN1C(C(=O)c2ccccc2)=C(OC(=O)COc2ccc(C)cc2)c2ccccc2S1(=O)=O` here?
Answer: Its survival is 79% (inactive).

Question: With `CC(=O)Oc1ccc(C(=O)NC2CCSC2=O)cc1` (configuration not stated) as the molecule, how does the survival read?
Answer: The survival was 72% (inactive).

Question: `CC(C)OCCCNC(=O)CCCn1c(SCC(N)=O)nc2c(sc3ccccc32)c1=O` was tested. Which survival did it give?
Answer: The survival was 88% (inactive).

Question: For `Cc1ccc(OCC(=O)Nc2nnc(SCc3cc(=O)n4cc(C)ccc4n3)s2)cc1`, which survival is on record?
Answer: Its survival is 6% (active).

Question: `Cc1cccc(OC(C)C(=O)Nc2nonc2-c2ccc(Br)cc2)c1C` (configuration not stated) was tested. Which survival did it give?
Answer: The survival was 70% (inactive).

Question: `COc1ccc(CNC(=O)c2cnc3sc(N4CCCCCC4)nn3c2=O)cc1` was tested. Which survival did it give?
Answer: Its survival is 101% (inactive).

Question: `COc1ccc(Cc2nc3ccc(C(=O)NCc4cc(Br)ccc4OC)cc3o2)cc1` was tested. Which survival did it give?
Answer: The survival was 93% (inactive).

Question: With `O=C(CC(NCc1ccccc1)C(=O)O)NC1CCCCC1` (configuration not stated) as the molecule, how does the survival read?
Answer: Its survival is 102% (inactive).

Question: Which survival does the source give for `CCOc1ccc(NC(=O)C(CC)n2nc(-c3ccc(C)c(C)c3)ccc2=O)cc1` (configuration not stated) here?
Answer: Its survival is 68% (inactive).

Question: Which survival does the source give for `CCOc1ccc(S(=O)(=O)N2CCN(c3ccc(Cl)c(Cl)c3)CC2)c2ccccc12` here?
Answer: The survival was 168% (inactive).

Question: `CCc1ccc(NC(=O)Cn2c(=O)n(-c3cc(OC)c(OC)c(OC)c3)c(=O)c3ccccc32)cc1` was tested. Which survival did it give?
Answer: The survival was 72% (inactive).

Question: How did the survival turn out when `COc1ccccc1CNc1ncnc2c1c(-c1ccccc1)cn2-c1cccc(C)c1` was run?
Answer: Its survival is 80% (inactive).

Question: `CCc1ccc(CN2CCC(C(=O)N(C)CCc3ccc(OC)c(OC)c3)CC2)cc1` was tested. Which survival did it give?
Answer: The survival was 81% (inactive).

Question: How did the survival turn out when `Cc1nc(-c2ccc(C)c(N3CCN(C(=O)Nc4ccc(Br)cc4)CC3)c2)no1` was run?
Answer: Its survival is 17% (active).

Question: For `COc1ccccc1-c1nc(SCC(=O)NCc2ccc(C)cc2)c2c(=O)n(C)c(=O)n(C)c2n1`, which survival is on record?
Answer: Its survival is 69% (inactive).

Question: For `O=S(=O)(Nc1ccc(F)cc1F)c1ccc(Br)s1`, which survival is on record?
Answer: The survival was 22% (active).

Question: How did the survival turn out when `O=C(CCC1N=C2c3ccccc3N=C(SCC(=O)Nc3ccc(F)cc3)N2C1=O)NCc1cccs1` (configuration not stated) was run?
Answer: Its survival is 87% (inactive).

Question: How did the survival turn out when `O=C(COc1ccccc1)Nc1sc2c(c1C(=O)Nc1ccccc1)CCCCC2` was run?
Answer: The survival was 85% (inactive).

Question: With `CCOc1ccc2oc(=O)cc(CN3CCN(C(=O)c4cccc(F)c4)CC3)c2c1` as the molecule, how does the survival read?
Answer: The survival was 31% (active).

Question: Which survival does the source give for `Cc1ccc(S(=O)(=O)CCC(=O)N2CCN(c3nc4c(C)c(Cl)ccc4s3)CC2)cc1` here?
Answer: Its survival is 72% (inactive).

Question: Which survival does the source give for `COc1cccc(-c2cc(C(=O)Nc3ccc(F)cc3)[nH]n2)c1` here?
Answer: The survival was 73% (inactive).

Question: `CCN(CC)CC(=O)Nc1ccc(-c2ccc(NC(=O)CN(CC)CC)cc2)cc1` was tested. Which survival did it give?
Answer: The survival was 113% (inactive).

Question: Which survival does the source give for `Cc1ccc(S(=O)(=O)N(CC(=O)Nc2ccc(C(C)C)cc2)Cc2ccccc2)cc1` here?
Answer: The survival was 54% (inactive).

Question: `CC(C)NC(=O)Nc1ccc2c(c1)N(C)C(=O)c1ccccc1S2` was tested. Which survival did it give?
Answer: Its survival is 117% (inactive).

Question: Which survival does the source give for `CCC(=O)N1CCc2cc(CNS(=O)(=O)c3ccc(Cl)s3)ccc21` here?
Answer: Its survival is 93% (inactive).

Question: With `CCc1cccc(NC(=O)Nc2csc3c2CCCC3)c1` as the molecule, how does the survival read?
Answer: The survival was 114% (inactive).

Question: `CCCc1nc2ccccc2n1CC(O)COc1ccccc1` (configuration not stated) was tested. Which survival did it give?
Answer: Its survival is 69% (inactive).

Question: `COc1ccc(NC(=O)Cn2c(=O)c3cccn3c3ccccc32)cc1` was tested. Which survival did it give?
Answer: Its survival is 49% (inactive).

Question: Which survival does the source give for `Cc1ccc(C)c(-c2ccc(=O)n(Cc3ccc(F)cc3Cl)n2)c1` here?
Answer: The survival was 32% (active).

Question: How did the survival turn out when `CCOc1ccc(N(C)C(=O)c2oc(=O)c3ccccc3c2-c2ccccc2)cc1` was run?
Answer: The survival was 55% (inactive).

Question: Which survival does the source give for `CC(=O)Nc1ccccc1-c1nc2ccccc2n(CC(=O)c2ccc(Br)cc2)c1=O` here?
Answer: The survival was 76% (inactive).

Question: Which survival does the source give for `COc1ccc(CNC(=O)C2CCN(c3nnc(-n4cccc4CNc4ccc(C)cc4)s3)CC2)c(OC)c1` here?
Answer: Its survival is 70% (inactive).

Question: For `CCC(=O)Nc1ccccc1-c1nc2ccccc2n(CC(=O)c2ccc(Br)cc2)c1=O`, which survival is on record?
Answer: Its survival is 29% (active).

Question: With `COc1cccc(N2CC(NC(=O)c3ccc(S(=O)(=O)N4CCCCC4)cc3)CC2=O)c1` (configuration not stated) as the molecule, how does the survival read?
Answer: The survival was 92% (inactive).

Question: With `COc1cccc(NC(=O)CSc2ncc3c(n2)-c2ccc(Cl)cc2N(C)S3(=O)=O)c1` as the molecule, how does the survival read?
Answer: The survival was 37% (active).

Question: For `COc1ccc(NCc2nc3ccccc3n2CCOc2ccccc2C)cc1`, which survival is on record?
Answer: The survival was 32% (active).

Question: With `COc1ccc(Cl)cc1NC(=O)C1CCN(S(=O)(=O)c2ccc3c(c2)CC(C)N3C(C)=O)CC1` (configuration not stated) as the molecule, how does the survival read?
Answer: Its survival is 92% (inactive).

Question: For `CCc1cccc(C)c1NC(=O)Cn1ncc2c3ccccc3n(Cc3ccccc3)c2c1=O`, which survival is on record?
Answer: Its survival is 86% (inactive).

Question: `Cc1ccc(Cn2c(=O)n(Cc3ccccc3Cl)c(=O)c3ccccc32)cc1` was tested. Which survival did it give?
Answer: Its survival is 48% (active).

Question: With `COc1ccc(OC)c(NC(=O)CSC2=Nc3ccccc3C3=NC(CC(=O)NCc4ccco4)C(=O)N23)c1` (configuration not stated) as the molecule, how does the survival read?
Answer: Its survival is 99% (inactive).

Question: How did the survival turn out when `COc1ccc(Cn2ccc3nc(C)c(C(=O)N4CCN(c5cccc(OC)c5)CC4)cc3c2=O)cc1` was run?
Answer: The survival was 81% (inactive).

Question: How did the survival turn out when `CCc1ccc(N2C(=O)C3C(C(=O)OC)=NN(C(C)=O)C3C2=O)cc1` (configuration not stated) was run?
Answer: The survival was 75% (inactive).

Question: `CC(C)Sc1ncc(Cl)c(C(=O)Nc2nnc(C(C)C)s2)n1` was tested. Which survival did it give?
Answer: The survival was 69% (inactive).

Question: For `CCN1c2cc(C)ccc2-n2cccc2C12CCN(C(=O)Nc1cc(OC)c(OC)c(OC)c1)CC2`, which survival is on record?
Answer: The survival was 93% (inactive).

Question: For `Cc1ccc2oc(C(=O)Nc3ccc(S(=O)(=O)N(C)Cc4ccccc4)cc3)cc(=O)c2c1`, which survival is on record?
Answer: Its survival is 50% (inactive).

Question: `Fc1ccc(-n2ncc3c(N4CCC(Cc5ccccc5)CC4)ncnc32)cc1` was tested. Which survival did it give?
Answer: Its survival is 90% (inactive).

Question: Which survival does the source give for `Oc1ccccc1-c1nc(/C=C/c2ccccc2Cl)no1` here?
Answer: The survival was 67% (inactive).

Question: Which survival does the source give for `Cn1cc(S(=O)(=O)c2cccc(Cl)c2)c(=O)c2cc(F)c(N3CCN(c4ccc(F)cc4)CC3)cc21` here?
Answer: Its survival is 70% (inactive).

Question: Which survival does the source give for `COc1cc(Cl)c(C)cc1NC(=O)c1ccc2c(SCC(=O)O)c3c(nc2c1)CCCC3` here?
Answer: The survival was 41% (active).

Question: How did the survival turn out when `CCOC(=O)C1CCN(C(=O)C2CCN(C3=NS(=O)(=O)C(c4ccc(C)cc4)=C3CC)CC2)CC1` was run?
Answer: The survival was 115% (inactive).

Question: `CCOC(=O)c1ccc(N2C(=O)c3[nH]nc(-c4ccc(C)cc4)c3C2c2ccc(O)c(OCC)c2)cc1` (configuration not stated) was tested. Which survival did it give?
Answer: The survival was 87% (inactive).

Question: Which survival does the source give for `CN(C)S(=O)(=O)c1ccc(C(=O)NCCSc2c(-c3ccc(Br)cc3)[nH]c3ccccc23)cc1` here?
Answer: Its survival is 74% (inactive).

Question: Which survival does the source give for `O=C(NCCc1ccc(Cl)cc1)c1ccc(CSCc2ccc(Cl)cc2)o1` here?
Answer: The survival was 83% (inactive).

Question: How did the survival turn out when `COc1ccccc1CNC(=O)CN1C(=O)COc2ccc(S(=O)(=O)N3CCC(C)CC3)cc21` was run?
Answer: Its survival is 76% (inactive).
